# Several values for one entry are separate records, joined by “and”; a condition that tells them apart may be missing. Equal entries are not always repeated. Out of some 5,500 compounds screened, about 2,000 (36%) were called active. Not shown: some 18% with an inconclusive outcome. Some of the results follow. A number with no mark means an inactive call. No stated cut-off is given here; in the data, active means normalized growth mostly below about 0.91 (no sharp cut-off); inconclusive means no clear call, values can overlap the other calls; inactive means mostly above about 0.92.
# Assay: chemical genetic growth profiling, strain panel (AID 1159580);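 further: tested at 20 µM; growth read once vehicle control cultures reached saturation at 30 °C; 1 = growth at the plate median or of vehicle wells; lower values mean less growth of the strain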
# Conditions: growth OD
smiles,measurement,setting,value
O=C1OC(=O)C2C3CCC(O3)C12 (stereo not given),normalized growth,"S. cerevisiae deletion strains, locus YKL009W, strain mrt4, hits give low values",0.895
same,normalized growth,"S. cerevisiae deletion strains, locus YKL068W, hits give low values",1
same,normalized growth,"S. cerevisiae deletion strains, locus YKL085W, strain MDH1 (second series), hits give low values",1.01
same,normalized growth,"S. cerevisiae deletion strains, locus YKL085W, strain MDH1, hits give low values",1.01
same,normalized growth,"S. cerevisiae deletion strains, locus YKL160W, strain elf1, hits give low values",1.04
same,normalized growth,"S. cerevisiae deletion strains, locus YKL190W, strain CNB1, hits give low values",0.991
same,normalized growth,"S. cerevisiae deletion strains, locus YKR001C, strain vps1, hits give low values",0.95
same,normalized growth,"S. cerevisiae deletion strains, locus YKR026C, strain gcn3, hits give low values",1
same,normalized growth,"S. cerevisiae deletion strains, locus YKR091W, strain srl3, hits give low values",1.01
same,normalized growth,"S. cerevisiae deletion strains, locus YLL001W, strain dnm1, hits give low values",0.995
same,normalized growth,"S. cerevisiae deletion strains, locus YLL026W, hits give low values",1
same,normalized growth,"S. cerevisiae deletion strains, locus YLL041C, strain sdh2, hits give low values",1.02
same,normalized growth,"S. cerevisiae deletion strains, locus YLR027C, strain aat2, hits give low values",0.994
same,normalized growth,"S. cerevisiae deletion strains, locus YLR039C, strain RIC1, hits give low values",1.06
same,normalized growth,"S. cerevisiae deletion strains, locus YLR058C, strain SHM2, hits give low values",1.01
same,normalized growth,"S. cerevisiae deletion strains, locus YLR102C, strain apc9, hits give low values",0.972
same,normalized growth,"S. cerevisiae deletion strains, locus YLR113W, strain HOG1, hits give low values",0.843 (active)
same,normalized growth,"S. cerevisiae deletion strains, locus YLR221C, strain rsa3, hits give low values",0.983
same,normalized growth,"S. cerevisiae deletion strains, locus YLR258W, strain gsy2, hits give low values",1.02
same,normalized growth,"S. cerevisiae deletion strains, locus YLR262C, strain YPT6 (second series), hits give low values",1.06
same,normalized growth,"S. cerevisiae deletion strains, locus YLR262C, strain YPT6, hits give low values",1.06
same,normalized growth,"S. cerevisiae deletion strains, locus YLR268W, strain sec22, hits give low values",0.979
same,normalized growth,"S. cerevisiae deletion strains, locus YLR320W, strain mms22, hits give low values",1
same,normalized growth,"S. cerevisiae deletion strains, locus YLR330W, strain CHS5, hits give low values",1
same,normalized growth,"S. cerevisiae deletion strains, locus YLR342W, strain FKS1 (second series), hits give low values",1.02
same,normalized growth,"S. cerevisiae deletion strains, locus YLR342W, strain FKS1, hits give low values",1.03
same,normalized growth,"S. cerevisiae deletion strains, locus YLR357W, strain rsc2, hits give low values",1.01
same,normalized growth,"S. cerevisiae deletion strains, locus YLR370C, strain arc18, hits give low values",0.999
same,normalized growth,"S. cerevisiae deletion strains, locus YLR371W, strain rom2, hits give low values",0.959
same,normalized growth,"S. cerevisiae deletion strains, locus YLR384C, strain iki3, hits give low values",1.01
same,normalized growth,"S. cerevisiae deletion strains, locus YLR418C, strain cdc73, hits give low values",0.928
same,normalized growth,"S. cerevisiae deletion strains, locus YML016C, strain PPZ1, hits give low values",1.01
same,normalized growth,"S. cerevisiae deletion strains, locus YML032C, strain rad52, hits give low values",0.968
same,normalized growth,"S. cerevisiae deletion strains, locus YML120C, strain ndi1, hits give low values",0.998
same,normalized growth,"S. cerevisiae deletion strains, locus YML124C, strain tub3, hits give low values",0.986
same,normalized growth,"S. cerevisiae deletion strains, locus YMR058W, strain fet3, hits give low values",1
same,normalized growth,"S. cerevisiae deletion strains, locus YMR078C, strain ctf18, hits give low values",0.963
same,normalized growth,"S. cerevisiae deletion strains, locus YMR125W, strain sto1, hits give low values",1.01
same,normalized growth,"S. cerevisiae deletion strains, locus YMR129W, hits give low values",1
same,normalized growth,"S. cerevisiae deletion strains, locus YMR205C, strain PFK2, hits give low values",1.03
same,normalized growth,"S. cerevisiae deletion strains, locus YMR223W, strain ubp8, hits give low values",0.989
same,normalized growth,"S. cerevisiae deletion strains, locus YMR231W, strain pep5, hits give low values",0.988
same,normalized growth,"S. cerevisiae deletion strains, locus YMR263W, strain SAP30, hits give low values",1.03
same,normalized growth,"S. cerevisiae deletion strains, locus YMR307W, strain GAS1, hits give low values",1.02
same,normalized growth,"S. cerevisiae deletion strains, locus YNL067W, strain RPL9B, hits give low values",1.01
same,normalized growth,"S. cerevisiae deletion strains, locus YNL071W, strain lat1, hits give low values",1
same,normalized growth,"S. cerevisiae deletion strains, locus YNL128W, strain TEP1, hits give low values",1.01
same,normalized growth,"S. cerevisiae deletion strains, locus YNL153C, strain GIM3, hits give low values",1.01
same,normalized growth,"S. cerevisiae deletion strains, locus YNL175C, strain NOP13, hits give low values",1.02
same,normalized growth,"S. cerevisiae deletion strains, locus YNL183C, strain NPR1, hits give low values",0.887
same,normalized growth,"S. cerevisiae deletion strains, locus YNL197C, strain WHI3, hits give low values",1.01
same,normalized growth,"S. cerevisiae deletion strains, locus YNL209W, strain ssb2, hits give low values",0.994
same,normalized growth,"S. cerevisiae deletion strains, locus YNL224C, strain SQS1, hits give low values",1.01
same,normalized growth,"S. cerevisiae deletion strains, locus YNL233W, strain BNI4, hits give low values",1.02
same,normalized growth,"S. cerevisiae deletion strains, locus YNL248C, strain rpa49, hits give low values",1.05
same,normalized growth,"S. cerevisiae deletion strains, locus YNL250W, strain rad50, hits give low values",0.93
same,normalized growth,"S. cerevisiae deletion strains, locus YNL271C, strain bni1, hits give low values",0.967
same,normalized growth,"S. cerevisiae deletion strains, locus YNL298W, strain CLA4, hits give low values",0.901 (active)
same,normalized growth,"S. cerevisiae deletion strains, locus YNL307C, strain MCK1, hits give low values",0.977
same,normalized growth,"S. cerevisiae deletion strains, locus YNL322C, strain KRE1 (second series), hits give low values",1.01
same,normalized growth,"S. cerevisiae deletion strains, locus YNL322C, strain KRE1, hits give low values",1.02
same,normalized growth,"S. cerevisiae deletion strains, locus YNR049C, strain mso1, hits give low values",1.01
same,normalized growth,"S. cerevisiae deletion strains, locus YNR052C, strain pop2, hits give low values",0.983
same,normalized growth,"S. cerevisiae deletion strains, locus YOL006C, strain TOP1, hits give low values",1.03
same,normalized growth,"S. cerevisiae deletion strains, locus YOL012C, strain htz1",0.735
same,normalized growth,"S. cerevisiae deletion strains, locus YOL147C, strain pex11, hits give low values",0.973
same,normalized growth,"S. cerevisiae deletion strains, locus YOR001W, strain rrp6, hits give low values",0.964
same,normalized growth,"S. cerevisiae deletion strains, locus YOR061W, strain CKA2, hits give low values",1.01
same,normalized growth,"S. cerevisiae deletion strains, locus YOR069W, strain VPS5, hits give low values",1.02
same,normalized growth,"S. cerevisiae deletion strains, locus YOR070C, strain gyp1, hits give low values",1.02
same,normalized growth,"S. cerevisiae deletion strains, locus YOR080W, strain dia2, hits give low values",1.01
same,normalized growth,"S. cerevisiae deletion strains, locus YOR083W, strain WHI5 (second series), hits give low values",1.01
same,normalized growth,"S. cerevisiae deletion strains, locus YOR083W, strain WHI5, hits give low values",1.04
same,normalized growth,"S. cerevisiae deletion strains, locus YOR106W, strain vam3, hits give low values",1.05
same,normalized growth,"S. cerevisiae deletion strains, locus YOR136W, strain idh2, hits give low values",0.964
same,normalized growth,"S. cerevisiae deletion strains, locus YOR144C, strain elg1, hits give low values",0.982
same,normalized growth,"S. cerevisiae deletion strains, locus YOR184W, strain ser1, hits give low values",0.979
same,normalized growth,"S. cerevisiae deletion strains, locus YOR231W, strain MKK1, hits give low values",0.89
same,normalized growth,"S. cerevisiae deletion strains, locus YOR265W, strain rbl2, hits give low values",1.01
same,normalized growth,"S. cerevisiae deletion strains, locus YOR270C, strain vph1, hits give low values",1.03
same,normalized growth,"S. cerevisiae deletion strains, locus YOR290C, strain snf2, hits give low values",1.05
same,normalized growth,"S. cerevisiae deletion strains, locus YOR316C, strain cot1, hits give low values",0.979
same,normalized growth,"S. cerevisiae deletion strains, locus YPL051W, strain arl3, hits give low values",1.03
same,normalized growth,"S. cerevisiae deletion strains, locus YPL055C, strain LGE1, hits give low values",0.959 and 1.03
same,normalized growth,"S. cerevisiae deletion strains, locus YPL078C, strain atp4, hits give low values",1.06
same,normalized growth,"S. cerevisiae deletion strains, locus YPL106C, strain sse1, hits give low values",1.04
same,normalized growth,"S. cerevisiae deletion strains, locus YPL240C, strain hsp82, hits give low values",1
same,normalized growth,"S. cerevisiae deletion strains, locus YPL241C, strain CIN2, hits give low values",1.01
same,normalized growth,"S. cerevisiae deletion strains, locus YPL256C, strain CLN2, hits give low values",0.926
same,normalized growth,"S. cerevisiae deletion strains, locus YPR119W, strain clb2, hits give low values",0.968
same,normalized growth,"S. cerevisiae deletion strains, locus YPR141C, strain kar3, hits give low values",0.957
same,normalized growth,"S. cerevisiae deletion strains, locus YPR163C, strain tif3, hits give low values",0.96
same,normalized growth,"S. cerevisiae deletion strains, locus YPR167C, strain met16, hits give low values",0.977
same,normalized growth,"S. cerevisiae deletion strains, strain wtn01, hits give low values",0.983
same,normalized growth,"S. cerevisiae strains, strain wild type, hits give low values",1.01

# From PubChem BioAssay AID1159580 (chemical genetic matrix, 2015)
